# Assay results taken from PubChem BioAssay (EPA / NIEHS).
# Records with an inconclusive call do not appear. The source made the active and inactive calls. The calls were made as follows, unless noted: active = hit-call score of the fitted dose curve at least 0.9, where 1 is the maximum; inconclusive = response in the unintended direction; inactive = score below 0.9.
# Columns and labels:
# [1] = molecular target: human Ephrin type-B Receptor 2 (EphB2), EPHB2 (gene 2048) (UniProt P29323); test: NVS_ENZ_hEphB2: NovaScreen (NVS) Enzymatic Assay for human Ephrin type-B Receptor 2 (EphB2) (AID 2283156)
# Procedure, shortened: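 Recombinant kinase with fluorescent substrate, product separated by electrophoretic mobility shift, read 1 h after dosing. Duplicate 25 uM screen, then singleton concentration-response to 50 uM max; loss of signal versus DMSO.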
# [2] = tested on: rat Monoamine Oxidase, MAO-A, Central (MAOAC), gene 29253; test: NVS_ENZ_rMAOAC: NovaScreen (NVS) Enzymatic Assay for rat Monoamine Oxidase, MAO-A, Central (MAOAC) (AID 2283243);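 also: potency refers to inhibition seen as signal drop below DMSO baseline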
# Procedure, shortened: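 Rat brain tissue extract served as the cell-free enzyme source; activity was measured by radiometric scintillation counting 1.5 hours after compound addition. Loss of signal relative to DMSO baseline indicated inhibition; primary screen at 25 uM in duplicate.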
# [3] = molecular target: human Ephrin type-A Receptor 2 (EphA2), EPHA2 (gene 1969) (UniProt P29317); test: NVS_ENZ_hEphA2: NovaScreen (NVS) Enzymatic Assay for human Ephrin type-A Receptor 2 (EphA2) (AID 2283155)
# Procedure, shortened: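 Cell-free recombinant EphA2 kinase with specific substrate, 1 h, fluorescence with electrophoretic mobility-shift separation of substrate and product. Primary screen at 25 uM in duplicate; hits retested in singleton concentration-response up to 50 uM, referenced to DMSO.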
# [4] = molecular target: human Fibroblast Growth Factor Receptor 1 (FGFR1), FGFR1 (gene 2260) (UniProt P11362); test: NVS_ENZ_hFGFR1: NovaScreen (NVS) Enzymatic Assay for human Fibroblast Growth Factor Receptor 1 (FGFR1) (AID 2283159)
# Procedure, shortened: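 Cell-free recombinant kinase with fluorescent substrate, product separated by electrophoretic mobility shift; read 1 hour after dosing, loss of signal relative to DMSO. Initial screen in duplicate at 25 uM, actives followed in concentration series.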
# [5] = molecular target: Norway rat Vesicular Monoamine Transporter (VMAT2), neurotransmitter transporter, Slc18a2 (gene 25549) (UniProt Q01827); test: NVS_TR_rVMAT2: NovaScreen (NVS) Transporter Assay for Norway rat Vesicular Monoamine Transporter (VMAT2), neurotransmitter transporter (AID 2283376);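 also: actives lower the bound radioligand signal below the DMSO level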
# Procedure, shortened: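 Radioligand displacement binding on rat forebrain tissue preparation, filter-based scintillation read-out 1 hour after dosing. Primary screen in duplicate at 25 uM, then concentration series for actives; loss of signal versus DMSO.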
# [6] = ATG_M_32_XSP2: Attagene TRANS-FACTORIAL Multi-Species (XSP2) HepG2 Assay for M19 Transcription Factor (Internal Marker) (AID 2283826)
# Procedure, shortened: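 HepG2 cells transiently transfected with GAL4-UAS reporter units; XSP2 panel included 3 nM 6-alpha-fluorotestosterone and 1.5 nM norgestrel for androgen receptor stimulation. Reporter mRNA read 24 h post-dosing by RT-PCR/capillary electrophoresis; fitted upward versus DMSO.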
# [7] = molecular target: human Aurora Kinase A - serine/threonine-protein Kinase 6 (AurA), AURKA (gene 6790) (UniProt O14965); test: NVS_ENZ_hAurA: NovaScreen (NVS) Enzymatic Assay for human Aurora Kinase A - serine/threonine-protein Kinase 6 (AurA) (AID 2283142)
# Procedure, shortened: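 Cell-free enzymatic assay with human Aurora A, 1 hour after dosing. Fluorescent substrate turnover detected after electrophoretic mobility shift separation of substrate and product. Screened at 25 uM, actives retested in concentration-response up to 50 uM.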
# [8] = molecular target: human MET Proto-Oncogene, Receptor Tyrosine Kinase (MET), MET (gene 4233) (UniProt P08581); test: NVS_ENZ_hMet: NovaScreen (NVS) Enzymatic Assay for human MET Proto-Oncogene, Receptor Tyrosine Kinase (MET) (AID 2283180)
# Procedure, shortened: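 Cell-free MET kinase assay using recombinant protein and fluorescent substrate, with mobility-shift separation; read 1 h after dosing. Primary duplicate at 25 uM; actives in singleton concentration-response to 50 uM maximum. Signal loss versus DMSO.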
# [9] = molecular target: human Phosphatase and Tensin Homolog (PTEN), PTEN (gene 5728) (UniProt P60484); test: NVS_ENZ_hPTEN: NovaScreen (NVS) Enzymatic Assay for human Phosphatase and Tensin Homolog (PTEN) (AID 2283203)
# Procedure, shortened: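 Cell-free recombinant human PTEN with fluorescent substrate; product separated by electrophoretic mobility shift and read by fluorescence 1 h after dosing. Primary screen in duplicate at 25 uM, actives followed in concentration series versus DMSO.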
# [10] = molecular target: human Protein Tyrosine Phosphatase Non-receptor Type 2 (PTPN2), PTPN2 (gene 5771) (UniProt P17706); test: NVS_ENZ_hPTPN2: NovaScreen (NVS) Enzymatic Assay for human Protein Tyrosine Phosphatase Non-receptor Type 2 (PTPN2) (AID 2283207)
# Procedure, shortened: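 Cell-free recombinant enzyme with fluorescent substrate, product separated by electrophoretic mobility shift; read 1 h after dosing. Primary screen single concentration (25 uM) in duplicate; actives followed in concentration series; loss of signal versus DMSO.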
# [11] = tested on: rat Monoamine Oxidase, MAO-A, Peripheral (MAOAP), gene 29253; test: NVS_ENZ_rMAOAP: NovaScreen (NVS) Enzymatic Assay for rat Monoamine Oxidase, MAO-A, Peripheral (MAOAP) (AID 2283237)
# Procedure, shortened: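 Rat liver mitochondrial membranes served as the MAO-A source, with enzyme activity measured by radiometric scintillation counting 1.17 hours after dosing. Loss of signal was fitted against DMSO; primary screen used 25 uM in duplicate, follow-up used concentration series.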
# [12] = molecular target: Voltage-dependent N-type calcium channel subunit alpha-1B (Rattus norvegicus) (UniProt Q02294); test: NVS_IC_rCaChN: NovaScreen (NVS) Ion Channel Assay for rat Calcium Channel, Type N (CaChN) (AID 2283317)
# [13] = molecular target: rat Monoamine Oxidase, MAO-B, Central (MAOBC), Maob (gene 25750) (UniProt P19643); test: NVS_ENZ_rMAOBC: NovaScreen (NVS) Enzymatic Assay for rat Monoamine Oxidase, MAO-B, Central (MAOBC) (AID 2283238)
# Procedure, shortened: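 MAO-B activity in rat brain tissue preparation, cell-free, measured radiometrically by scintillation counting 1.17 h after dosing. Screened in duplicate at 25 uM; actives then in concentration-response up to 50 uM. Loss of signal versus DMSO scored.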
# [14] = CCTE_Harrill_HTTr_Apoptosis_PRF_DMEM_12hr: (Pilot) CCTE's 12-hour Apoptosis Assessment for the High-Throughput Transcriptomics (HTTr) Platform, in MCF-7 cells cultured in phenol red-free DMEM + 10% charcoal-stripped fetal bovine serum, Harrill Lab (AID 2283985; active = hit-call score of the fitted dose curve at least 0.9, where 1 is the maximum; inactive = score below 0.9)
# Procedure, shortened: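 MCF-7 cells in phenol red-free DMEM with 10% charcoal-stripped FBS, eight-point dilution series, 12 h exposure. Caspase-3/7 activation imaged by high content imaging with CellEvent Green reagent; bidirectional fit vs DMSO.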
# [15] = molecular target: rat Acetylcholinesterase (AChE), Ache (gene 83817) (UniProt P37136); test: NVS_ENZ_rAChE: NovaScreen (NVS) Enzymatic Assay for rat Acetylcholinesterase (AChE) (AID 2283233)
# Procedure, shortened: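 Rat brain membrane acetylcholinesterase activity measured colorimetrically 0.33 h after compound addition, loss of signal relative to DMSO. Primary screen in duplicate at 25 uM; actives re-run as concentration-response with 50 uM top concentration.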
# PPP2CA (gene 5515) = PPP2CA (gene 5515) (UniProt P67775); test: NVS_ENZ_hPPP2CA: NovaScreen (NVS) Enzymatic Assay for human Protein Phosphatase 2 Aatalytic subunit Alpha (PPP2CA) (AID 2283199)
# Procedure, shortened: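 Recombinant human PPP2CA with fluorescent substrate; product separated from substrate by electrophoretic mobility shift, read 1.33 h after dosing. Duplicate single-point at 25 uM, then singleton concentration-response up to 50 uM; loss of signal versus DMSO.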
# human Ephrin type-A Receptor 2 (EphA2), EPHA2 (gene 1969), sequence (P29317 whole entry, looked up): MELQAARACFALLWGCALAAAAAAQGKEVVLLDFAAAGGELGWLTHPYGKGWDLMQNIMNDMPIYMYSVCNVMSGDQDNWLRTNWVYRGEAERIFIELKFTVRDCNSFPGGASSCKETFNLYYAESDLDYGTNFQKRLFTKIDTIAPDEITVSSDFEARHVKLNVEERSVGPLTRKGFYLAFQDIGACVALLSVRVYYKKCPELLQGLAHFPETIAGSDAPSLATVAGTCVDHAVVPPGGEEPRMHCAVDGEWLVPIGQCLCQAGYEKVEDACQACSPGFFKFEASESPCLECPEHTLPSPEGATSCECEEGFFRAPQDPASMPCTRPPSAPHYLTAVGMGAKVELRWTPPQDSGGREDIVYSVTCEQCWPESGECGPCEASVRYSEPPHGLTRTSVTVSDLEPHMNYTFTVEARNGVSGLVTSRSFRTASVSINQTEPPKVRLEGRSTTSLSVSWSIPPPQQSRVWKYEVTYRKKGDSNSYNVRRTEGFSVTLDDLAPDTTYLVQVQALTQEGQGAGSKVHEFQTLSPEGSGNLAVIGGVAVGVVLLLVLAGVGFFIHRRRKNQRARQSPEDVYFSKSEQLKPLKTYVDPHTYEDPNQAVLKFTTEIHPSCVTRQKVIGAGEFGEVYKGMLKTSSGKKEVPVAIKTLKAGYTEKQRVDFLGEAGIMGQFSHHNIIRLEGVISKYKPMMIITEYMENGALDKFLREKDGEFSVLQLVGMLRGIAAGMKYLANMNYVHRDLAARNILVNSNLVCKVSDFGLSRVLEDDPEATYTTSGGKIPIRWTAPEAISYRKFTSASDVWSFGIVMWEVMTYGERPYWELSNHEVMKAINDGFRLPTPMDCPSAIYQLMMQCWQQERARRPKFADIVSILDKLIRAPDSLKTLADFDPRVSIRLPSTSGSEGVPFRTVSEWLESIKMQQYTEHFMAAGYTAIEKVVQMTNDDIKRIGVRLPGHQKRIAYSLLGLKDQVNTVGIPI
# human Protein Tyrosine Phosphatase Non-receptor Type 2 (PTPN2), PTPN2 (gene 5771), sequence (P17706 whole entry, looked up): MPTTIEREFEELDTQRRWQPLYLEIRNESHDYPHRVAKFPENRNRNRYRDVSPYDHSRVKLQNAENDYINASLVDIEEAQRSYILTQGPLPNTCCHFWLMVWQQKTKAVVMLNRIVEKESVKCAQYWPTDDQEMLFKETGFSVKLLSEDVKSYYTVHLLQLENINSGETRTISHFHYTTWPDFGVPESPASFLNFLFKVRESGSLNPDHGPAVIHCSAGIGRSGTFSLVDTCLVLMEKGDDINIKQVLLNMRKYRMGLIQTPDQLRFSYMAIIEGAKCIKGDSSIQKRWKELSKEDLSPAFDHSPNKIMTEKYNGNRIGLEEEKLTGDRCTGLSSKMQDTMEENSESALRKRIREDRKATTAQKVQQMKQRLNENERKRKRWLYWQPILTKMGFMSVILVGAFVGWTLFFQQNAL
# human Fibroblast Growth Factor Receptor 1 (FGFR1), FGFR1 (gene 2260), sequence (P11362 whole entry, looked up): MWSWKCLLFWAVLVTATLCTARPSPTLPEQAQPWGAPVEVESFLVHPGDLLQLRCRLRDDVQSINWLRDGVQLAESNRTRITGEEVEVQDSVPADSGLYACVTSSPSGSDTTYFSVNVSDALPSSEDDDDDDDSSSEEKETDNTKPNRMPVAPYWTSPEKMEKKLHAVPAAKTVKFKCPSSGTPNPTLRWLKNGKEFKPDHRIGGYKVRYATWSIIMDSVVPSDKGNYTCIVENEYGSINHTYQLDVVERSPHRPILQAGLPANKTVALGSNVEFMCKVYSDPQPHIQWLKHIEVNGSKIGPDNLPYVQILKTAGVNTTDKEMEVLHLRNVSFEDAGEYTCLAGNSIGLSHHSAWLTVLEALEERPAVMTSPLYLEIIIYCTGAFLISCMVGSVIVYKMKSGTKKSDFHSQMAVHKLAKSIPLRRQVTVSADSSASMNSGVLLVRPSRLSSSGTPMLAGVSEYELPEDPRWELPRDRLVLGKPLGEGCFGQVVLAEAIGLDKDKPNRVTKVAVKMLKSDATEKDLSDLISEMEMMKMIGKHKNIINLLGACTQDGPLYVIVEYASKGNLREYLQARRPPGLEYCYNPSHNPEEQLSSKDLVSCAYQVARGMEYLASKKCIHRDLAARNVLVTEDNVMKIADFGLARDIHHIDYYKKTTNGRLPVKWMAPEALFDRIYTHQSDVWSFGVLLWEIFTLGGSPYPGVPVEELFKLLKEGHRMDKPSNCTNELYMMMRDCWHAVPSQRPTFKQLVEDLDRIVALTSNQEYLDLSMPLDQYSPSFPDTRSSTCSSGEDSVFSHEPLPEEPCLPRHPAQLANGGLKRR
# human Aurora Kinase A - serine/threonine-protein Kinase 6 (AurA), AURKA (gene 6790), sequence (O14965 whole entry, looked up): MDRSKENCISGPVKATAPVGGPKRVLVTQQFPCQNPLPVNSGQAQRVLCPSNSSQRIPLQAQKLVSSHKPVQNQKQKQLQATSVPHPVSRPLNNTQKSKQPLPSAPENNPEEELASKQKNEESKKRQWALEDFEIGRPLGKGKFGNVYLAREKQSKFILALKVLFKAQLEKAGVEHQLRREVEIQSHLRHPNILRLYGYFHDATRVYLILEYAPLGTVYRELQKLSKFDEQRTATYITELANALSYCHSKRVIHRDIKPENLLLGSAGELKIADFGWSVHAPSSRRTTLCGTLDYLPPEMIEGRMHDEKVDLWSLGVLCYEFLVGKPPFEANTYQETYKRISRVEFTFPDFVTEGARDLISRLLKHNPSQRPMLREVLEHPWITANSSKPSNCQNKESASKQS
# human Phosphatase and Tensin Homolog (PTEN), PTEN (gene 5728), sequence (P60484 whole entry, looked up): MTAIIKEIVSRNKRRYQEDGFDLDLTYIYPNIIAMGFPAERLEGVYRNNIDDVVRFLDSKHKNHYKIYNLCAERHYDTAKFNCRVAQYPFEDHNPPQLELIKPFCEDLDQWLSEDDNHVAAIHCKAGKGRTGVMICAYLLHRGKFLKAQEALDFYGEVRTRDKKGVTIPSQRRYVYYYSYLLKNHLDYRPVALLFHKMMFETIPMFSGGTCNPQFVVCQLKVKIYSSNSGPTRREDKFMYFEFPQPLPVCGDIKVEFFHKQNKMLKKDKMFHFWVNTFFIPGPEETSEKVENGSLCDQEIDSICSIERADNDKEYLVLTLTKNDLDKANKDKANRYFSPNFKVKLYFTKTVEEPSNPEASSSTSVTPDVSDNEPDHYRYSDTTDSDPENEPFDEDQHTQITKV
# human MET Proto-Oncogene, Receptor Tyrosine Kinase (MET), MET (gene 4233), sequence (P08581 whole entry, looked up): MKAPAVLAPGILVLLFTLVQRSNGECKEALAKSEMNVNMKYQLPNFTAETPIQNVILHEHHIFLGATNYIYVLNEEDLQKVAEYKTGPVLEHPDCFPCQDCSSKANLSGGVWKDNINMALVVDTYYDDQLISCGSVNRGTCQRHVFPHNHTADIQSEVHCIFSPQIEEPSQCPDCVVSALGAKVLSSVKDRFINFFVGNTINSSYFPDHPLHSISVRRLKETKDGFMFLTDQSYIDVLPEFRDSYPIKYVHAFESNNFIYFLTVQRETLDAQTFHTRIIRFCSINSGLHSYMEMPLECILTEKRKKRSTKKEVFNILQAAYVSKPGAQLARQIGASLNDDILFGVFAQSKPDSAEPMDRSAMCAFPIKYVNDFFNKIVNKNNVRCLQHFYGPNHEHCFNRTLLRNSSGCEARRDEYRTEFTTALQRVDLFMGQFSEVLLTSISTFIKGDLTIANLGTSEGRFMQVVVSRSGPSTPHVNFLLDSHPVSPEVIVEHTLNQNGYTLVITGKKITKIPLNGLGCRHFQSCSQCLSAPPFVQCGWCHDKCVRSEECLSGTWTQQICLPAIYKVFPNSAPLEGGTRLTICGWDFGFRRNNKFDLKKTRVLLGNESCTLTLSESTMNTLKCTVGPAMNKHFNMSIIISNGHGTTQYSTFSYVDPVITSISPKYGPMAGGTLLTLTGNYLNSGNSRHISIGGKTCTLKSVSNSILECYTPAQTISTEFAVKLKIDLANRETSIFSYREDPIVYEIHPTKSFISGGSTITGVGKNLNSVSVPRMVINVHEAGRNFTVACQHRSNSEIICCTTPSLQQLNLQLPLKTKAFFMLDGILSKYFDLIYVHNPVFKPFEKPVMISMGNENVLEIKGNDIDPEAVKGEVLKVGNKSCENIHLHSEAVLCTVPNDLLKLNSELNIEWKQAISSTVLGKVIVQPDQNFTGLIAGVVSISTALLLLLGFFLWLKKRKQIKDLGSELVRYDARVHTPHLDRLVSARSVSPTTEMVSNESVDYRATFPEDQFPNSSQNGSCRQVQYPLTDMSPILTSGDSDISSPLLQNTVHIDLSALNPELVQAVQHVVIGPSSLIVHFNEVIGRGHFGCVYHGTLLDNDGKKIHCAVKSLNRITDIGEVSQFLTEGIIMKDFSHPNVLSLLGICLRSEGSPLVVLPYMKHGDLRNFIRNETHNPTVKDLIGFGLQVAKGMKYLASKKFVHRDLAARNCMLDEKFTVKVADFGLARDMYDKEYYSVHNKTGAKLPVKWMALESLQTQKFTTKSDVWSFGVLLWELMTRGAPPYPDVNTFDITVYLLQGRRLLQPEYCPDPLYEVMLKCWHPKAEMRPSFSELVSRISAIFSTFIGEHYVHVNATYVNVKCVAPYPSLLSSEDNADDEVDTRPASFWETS
# rat Acetylcholinesterase (AChE), Ache (gene 83817), sequence (P37136 whole entry, looked up): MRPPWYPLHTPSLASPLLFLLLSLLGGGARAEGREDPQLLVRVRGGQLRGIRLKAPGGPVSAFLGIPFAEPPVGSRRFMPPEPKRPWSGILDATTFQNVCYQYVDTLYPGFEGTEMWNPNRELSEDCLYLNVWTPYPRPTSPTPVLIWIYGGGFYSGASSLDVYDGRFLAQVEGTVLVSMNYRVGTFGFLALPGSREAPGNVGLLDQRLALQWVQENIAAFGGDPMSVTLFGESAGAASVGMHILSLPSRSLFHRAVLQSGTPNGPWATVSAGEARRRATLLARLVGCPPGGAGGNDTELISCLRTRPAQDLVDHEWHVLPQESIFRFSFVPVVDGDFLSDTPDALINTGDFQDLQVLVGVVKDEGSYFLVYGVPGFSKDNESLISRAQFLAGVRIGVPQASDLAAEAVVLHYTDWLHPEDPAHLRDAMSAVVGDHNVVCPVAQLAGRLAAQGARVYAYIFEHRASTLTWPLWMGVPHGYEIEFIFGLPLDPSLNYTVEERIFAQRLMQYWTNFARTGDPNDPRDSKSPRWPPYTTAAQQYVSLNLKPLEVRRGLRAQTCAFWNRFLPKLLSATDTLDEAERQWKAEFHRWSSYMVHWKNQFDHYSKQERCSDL
compound,measurement,setting,value
CCOC(=O)CC(CC(=O)OCC)(OC(C)=O)C(=O)OCC,outcome,[1],inactive
same,AC50,[2],25 µM (active)
Clc1nc(Cl)c(Cl)c(Cl)c1Cl,outcome,[3],inactive
same,outcome,[1],inactive
same,outcome,[4],inactive
same,outcome,[5],inactive
same,outcome,[6],inactive
FC(F)(F)C(F)(F)C(F)(F)C(F)(F)C(F)(F)C(F)(F)CCI,outcome,[7],inactive
same,outcome,[4],inactive
same,outcome,[8],inactive
same,outcome,[9],inactive
same,outcome,[10],inactive
Cc1ccc(Cl)cc1,outcome,[3],inactive
Nc1ccc(S(=O)(=O)c2ccc(N)cc2)cc1,outcome,[4],inactive
O=C(O)CC(O)C(=O)O (stereo not drawn),outcome,[7],inactive
same,outcome,[10],inactive
same,outcome,[11],inactive
CC(C)c1cccc(C(C)C)c1,outcome,[3],inactive
same,outcome,[12],inactive
N[C@@H](Cc1cc(I)c(Oc2ccc(O)c(I)c2)c(I)c1)C(=O)O,AC50,[7],4.51 µM (active)
same,outcome,[8],inactive
same,outcome,[13],inactive
same,outcome,[14],inactive
CCCCc1oc2ccccc2c1C(=O)c1cc(I)c(OCCN(CC)CC)c(I)c1,outcome,[3],inactive
same,outcome,[15],inactive
same,AC50,[2],18.9 µM (active)
same,outcome,[14],inactive
O=C(OCCCCCOC(=O)c1ccccc1)c1ccccc1,outcome,[7],inactive
same,outcome,PPP2CA (gene 5515),inactive
same,outcome,[9],inactive
same,outcome,[10],inactive
CCOC(=O)NCCOc1ccc(Oc2ccccc2)cc1,outcome,[3],inactive
same,outcome,[10],inactive
